# High-throughput results from PubChem BioAssay.
# Only some compounds are listed: those with a hit (about 21% of all), similar ones and a draw of the others.
# DT40 TDP1 no CPT: qHTS for Inhibitors of human tyrosyl-DNA phosphodiesterase 1 (TDP1): qHTS in cells in absence of CPT | DT40 Tdp1-/- hTDP1 cells, no CPT, ATP luminescence, 48 h | Potency, µM (top dose mostly 46.2 µM), for the others: at the top dose activity change, negative = growth inhibition, hits mostly inhibitors | 420,000 tested, 15% active; note: potency is the fitted concentration of half-maximal effect; % is set by controls: 0 for no effect and ±100 for the full control effect; nearly all actives have a fitted effect of over 55% in size
#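 Readout: luminescence from CellTiter-Glo after 30 min in the dark at RT. Cells: DT40 Tdp1-/- with stable hTDP1, 400/well. Exposure: compounds alone, ≥48 hr, 37 °C.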
# D3 antag: blocks the human D3 dopamine receptor; AID 652054; P35462; D3R cells, DiscoveRx beta-arrestin luminescence, antagonist mode; active compounds read low; 360,000 tested, 2.5% active; max response, negative = inhibition, %; in the data active = max response below about -50%; inconclusive = no clear call, values can overlap the other calls; note: % is set by controls: 0 for no effect and ±100 for the full control effect
# Target sequence (P35462 whole entry, looked up): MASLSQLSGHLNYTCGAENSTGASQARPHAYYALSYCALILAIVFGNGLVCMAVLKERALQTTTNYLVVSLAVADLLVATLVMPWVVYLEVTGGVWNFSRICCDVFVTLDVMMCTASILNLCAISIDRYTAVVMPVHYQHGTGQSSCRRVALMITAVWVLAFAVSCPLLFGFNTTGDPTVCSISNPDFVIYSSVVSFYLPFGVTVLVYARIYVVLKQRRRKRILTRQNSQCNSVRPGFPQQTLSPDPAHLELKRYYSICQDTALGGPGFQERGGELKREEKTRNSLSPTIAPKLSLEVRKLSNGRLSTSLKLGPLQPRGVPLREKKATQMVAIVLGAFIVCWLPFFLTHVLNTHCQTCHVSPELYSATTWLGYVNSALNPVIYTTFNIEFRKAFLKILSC
#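 Cells expressing the human receptor were seeded at 1500 cells/well, incubated overnight at 37 degrees C in 5% CO2, then exposed to library compounds with dopamine controls for 90 minutes at 37 degrees C before luminescent detection.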
# ClpP mod: qHTS Assay for Activators of ClpP; purified B. subtilis ClpP, FRET peptide cleavage, 20 min; Potency, µM (highest dose often 57.5 µM), for the others: top-dose activity change, negative = active; 340,000 tested, 1.9% active; active = well fitted falling curve with a large enough effect; inconclusive = small, poorly fitted or top-dose-only effect; inactive = no such curve, though single readings can be large or run the other way; note: potency is the fitted concentration of half-maximal effect; the source files actives as falling curves though it sought activators and does not explain the sign; nearly all actives have a fitted effect of over 65% in size
# Target sequence (P80244 whole entry, looked up): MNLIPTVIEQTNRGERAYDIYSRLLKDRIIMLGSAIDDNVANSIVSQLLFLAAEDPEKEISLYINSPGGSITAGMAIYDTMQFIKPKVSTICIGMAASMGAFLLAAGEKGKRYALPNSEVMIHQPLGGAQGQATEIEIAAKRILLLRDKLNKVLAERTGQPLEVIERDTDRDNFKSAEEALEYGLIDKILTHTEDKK
#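 Buffer: 100 mM Tris/HCl pH8, 100 mM KCl, 0.05% low protease BSA, 2.5% glycerol, 0.01% Tween-20. ClpP 10 microg/mL final; 20 min RT; delta FRET normalized to ADEP and DMSO controls.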
# DT40 TDP1 CPT: DT40-hTDP1 cell growth loss with CPT | chicken DT40 Tdp1-/-;hTDP1 cells + 20 nM CPT, ATP luminescence, 48 h | Potency, µM (top dose mostly 46.2 µM), for inactives: at the highest dose activity change, negative = growth inhibition, actives largely listed as inhibitors | 420,000 tested, 12% active; note: potency is the fitted concentration of half-maximal effect; % is set by controls: 0 for no effect and ±100 for the full control effect; nearly all actives have a fitted effect of over 55% in size
#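 Cell growth measured by CellTiter-Glo luminescence after a minimum 48 h, 37 C compound exposure with 20 nM CPT in Tdp1-knockout DT40 cells stably expressing hTDP1, seeded 400/well; qHTS titration format.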
# DRD3 agonist: agonists of human D3 dopamine receptor | P35462 | D3R DiscoveRx beta-arrestin cells, luminescence, 90 min | max activation, % | 410,000 tested, 0.58% active; in the data active = max activation above about 30%; note: 0% is about no effect
#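 Cells at 1500/well, incubated overnight, then treated with pinned compounds (dopamine as control) for 90 min at 37 degrees C. DiscoveRx reagent added for 30 - 60 minutes at room temperature; luminescence read.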
# IL1B secr inh: inhibitors of inflammasome signaling (IL-1 beta secretion). THP-1 LPS/ATP IL-1B secretion, AlphaLISA, 16 h; active compounds read low. activity change, % at 57.5 µM. 360,000 tested, 4.7% active. AID 743279; in the data active = activity change below about -50%; inconclusive = mostly about -30% to -49%; note: % is set by controls: 0 for no effect and ±100 for the full control effect
#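 Secreted IL-1B measured by AlphaLISA bead assay after 16 h compound exposure of THP-1 cells; compounds (final up to 57.5 uM) added 1 h before LPS (250 ng/mL) and ATP (1.25 mM) stimulation; lower signal means less secretion.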
# Active calls of the source: *; ? = inconclusive; / = not tested or not shown; [ ] = remark or other dose. Unless noted, calls come from the whole dose curve; as a rule, active = well fitted inhibition curve with a large enough effect; inconclusive = small, poorly fitted or top-dose-only effect; inactive = flat fitted curve, though single readings scatter.
SMILES,DT40 TDP1 no CPT,D3 antag,ClpP mod,DT40 TDP1 CPT,DRD3 agonist,IL1B secr inh
O=C(c1ccc(S(=O)(=O)Cc2ccccc2F)c([N+](=O)[O-])c1)N1CCCCCC1,23µM*,-1,/,?,-5,-79*
COc1ccc(C2CC(=O)c3c([nH]c(C(=O)OCCOc4ccccc4)c3C)C2)cc1OC (stereo not given),?,/,0%,?,8,/
CC(Oc1ccc(Br)cc1)c1nc2c3ccccc3nc(=S)n2[nH]1 (stereo not given),15µM*,-10,2%,?,-6,14
CC(C)NCC(O)Cn1c2c(c3ccccc31)CCc1c-2cnn1-c1ccccc1 (stereo not given),5.8µM*,9,8.9µM*,3.7µM*,0,-16
O=C1NC(=S)N/C1=C/c1cc2c(cc1[N+](=O)[O-])OCO2,0.58µM*,16,2%,4.1µM*,1,-9
O=C(Nc1ccc(OCc2cc(=O)n3ccsc3n2)cc1)c1ccc(F)cc1,4%,/,-5%,3%,10,/
CC(=O)COc1cc2c(-c3cc4ccccc4o3)cc(=O)oc2cc1C,-20%,25,-2%,-21%,6,40
Cc1ccc(NC(=O)CCCOc2ccccc2)cc1S(=O)(=O)N1CCOCC1,?,-6,1%,?,-8,10
COc1ccccc1CNC(=O)C(=O)NCCC1CCCCN1S(=O)(=O)c1ccc(C)cc1 (stereo not given),?,2,1%,?,-6,-1
Fc1ccc(-c2ncc3ccccn23)cc1,-7%,-6,-9%,2%,2,-11
CC(=O)N[C@@H](Cc1ccc(O)cc1)C(=O)O,-5%,/,/,-3%,1,/
CCCN(C(=O)Cc1coc2cc(OC)ccc12)C1CCS(=O)(=O)C1 (stereo not given),-3%,-52*,2%,-1%,-8,-16
CCSc1nc2c(c(=O)[nH]c(=O)n2C)n1CC(O)COc1ccc(Cl)cc1 (stereo not given),9.2µM*,/,-1%,?,-11,/
COCCN(C(=O)CSc1nnc(-c2ccccc2F)o1)c1c(N)n(CC(C)C)c(=O)[nH]c1=O,-33%,-6,/,-16%,-2,-5
CC1CCN(c2nc(-c3ccc(Br)cc3)nc3ccccc23)CC1,?,/,0%,?,-16,/
CCc1nnc(N/N=C\c2ccc(OC(C)=O)c(OC)c2)n1N,17%,1,-3%,-19%,-3,-8
CCc1nc2ccccc2n1CCCCOc1ccccc1C,26µM*,/,2%,?,9,/
O=C(O)c1ccc(Cn2cc(C(F)(F)F)ccc2=O)cc1,10%,2,0%,5%,2,-1
Cc1ccc(CNc2nc(C)cs2)cc1,-28%,0,/,-3%,7,-58*
CC(C)(C)n1nnnc1C(c1ccnc2ccccc12)N1CCN(C/C=C/c2ccccc2)CC1 (stereo not given),16µM*,2,-2%,16µM*,-10,11
CC1CCCCN1CC(O)COCc1ccccc1 (stereo not given),-4%,-14,-3%,-5%,-16,18
CCS(=O)(=O)Nc1cc(C(=O)N2CCCN(C=O)CC2)c2c(c1)nc(-c1ccccc1)n2C,-4%,/,/,4%,/,/
COc1cccc(/C=C/c2ccc3cccc(O)c3n2)c1,7.3µM*,-56*,/,?,-21,?
COc1ccccc1Nc1nc(N)nc(CSc2nc(C)cc(C)n2)n1,-12%,12,1%,32%,3,8
COc1ccc2[nH]c(I)c(CCNC(C)=O)c2c1,4%,/,/,1%,/,/
SMILES,DT40 TDP1 no CPT,D3 antag,ClpP mod,DT40 TDP1 CPT,DRD3 agonist,IL1B secr inh
CCOC(=O)N1CCN(c2ncnc3c2[nH]c2ccc(OC)cc23)CC1,23µM*,10,25µM*,?,7,0
COc1ccc(NC(=O)CSc2n[nH]c(-c3ccccc3)n2)cc1Cl,?,/,-2%,?,3,/
COC(=O)c1ccc(NC(=O)c2ccc3nccnc3c2)cc1,29µM*,-10,/,-24%,-2,-27
Cc1ccc(C(C(=O)NCc2ccc(F)cc2)N(Cc2ccco2)C(=O)c2snc(C(N)=O)c2N)o1 (stereo not given),15µM*,57,/,15µM*,15,-71*
COc1ccc(OC)c(-c2ccnc(-n3ncc(C(=O)N4CCN(CCO)CC4)c3C3CC3)n2)c1,-18%,/,/,18%,/,/
Cc1cc(C(C)(C)CC(C)(C)C)ccc1OCCOCC[N+](C)(C)Cc1ccccc1,4.1µM*,-20,2%,3.7µM*,-13,23
Cc1ccc(-n2cnc3c(=O)[nH]cnc32)cc1,9%,7,/,-6%,17,2
CNC(=S)N/N=C/c1c(C)c(C(=O)c2ccc(F)cc2)n2ccccc12,?,-4,/,?,0,59
Cc1[nH]c2ccccc2c1/C=N/Nc1ccc([N+](=O)[O-])cc1,?,?,0%,?,-16,?
Cc1cc(C)c2c(c1)SC1=NC(c3ccccc3)(C(F)(F)F)NC(=O)N12 (stereo not given),?,-15,-2%,?,-2,-56*
Cc1cc(C)nc(N/N=C/c2cccc([N+](=O)[O-])c2)n1,-24%,0,/,-21%,4,7
Cc1cc(Cl)cc(Cl)c1CNc1c([N+](=O)[O-])c(=O)oc2ccccc12,16µM*,12,3%,?,3,11
COc1ccc(Cc2nnc(N/N=C/c3ccc(O)cc3O)[nH]c2=O)cc1OC,5.8µM*,6,1%,5.8µM*,1,-53*
Cc1nc2cc(NCc3nc4ccccc4n3Cc3ccccc3)ccc2n1C,?,-10,-4%,23µM*,-16,-83*
O=C1C2C(C(=O)N1/N=C/c1ccc(N3CCCCC3)o1)C1C=CC2C12CC2 (stereo not given),15µM*,-12,-3%,18µM*,2,-26
CC(C)CCn1c(SCc2ccc(F)cc2Cl)nc2ccsc2c1=O,-6%,/,1%,5%,10,/
COC(=O)c1ccccc1NC(=O)c1cnc(Nc2ccc(OC)cc2)c2ccccc12,9.2µM*,/,-18%,23µM*,7,/
COc1ccc(-n2cc(C#N)c(=O)n(Cc3ccc(F)cc3)c2=O)cc1,15µM*,-20,/,21µM*,-9,32
